One test has as its system UACC-62 melanoma. In words: NCI-60 one-dose screen, 48 h (100 = growth as untreated, 0 = no growth, -100 = all killed). As to conditions: 10 µM unless noted.
For the next test, the system named is TK-10 renal. The description is as above. To be noted: 10 µM unless noted.

In PubChem BioAssay (NCI) one finds growth data, which are given here for 35 compounds.

Several values for one entry are separate records, joined by “and”; a condition that tells them apart may be missing. Equal entries are not always repeated. This is part of a sample that, as a whole, favours compounds with a hit. Of some 83,000 tested, about 20% had one in any assay.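 In brief: 96-well plates, 48 h treatment, single concentration, percent growth endpoint.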 Activity calls are given as the source filed them. Rule for the calls: active = growth percent below 10; inactive = the rest.

In the case of `COC(=O)/C=C\C(C#N)(C#N)N=Cc1ccsc1`, the growth in the test on UACC-62 melanoma was -87.5% [100 µM] (active) and -74.6% [100 µM] (active); in the test with TK-10 renal it was -98.5% [100 µM] (active) and -84.4% [100 µM] (active).

For the compound `N#Cc1c(N)oc(-c2cccc([N+](=O)[O-])c2)c1C#N`, the growth in the test with UACC-62 melanoma is -82.9% [100 µM] (active) and -75% [100 µM] (active); in the test on TK-10 renal, -44.5% [100 µM] (active) and -69.6% [100 µM] (active).

On to `N#CC1(C#N)C2CCCCC23OC(=N)C1(C#N)C(c1ccco1)O3` (stereo not given), for which the values for the growth with UACC-62 melanoma and in the test with TK-10 renal were -50.9% [100 µM] (active) and -40.6% [100 µM] (active), respectively.

As to `N#Cc1n[nH]n(-c2ccccc2)c1=O`, the growth in the test with UACC-62 melanoma was 91.7% [100 µM] (inactive) and 100% [100 µM] (inactive); in the test on TK-10 renal it was 115% [100 µM] (inactive) and 107% [100 µM] (inactive).

With `CNc1nc2c(C)ccc3[nH]c(N(C)C)nc3c-2n1`, the growth in the test on UACC-62 melanoma was 30.8% [100 µM] (inactive) and 2.14% [100 µM] (active); in the test with TK-10 renal, 60% [100 µM] (inactive) and 12.5% [100 µM] (inactive).

`COc1cc([C@H]2OC[C@H]3[C@@H]2CO[C@@H]3c2cc(OC)c3c(c2)OCO3)cc(OC)c1OC`: the growth in the test on UACC-62 melanoma is 43.3% [100 µM] (inactive) and 24% [100 µM] (inactive); in the test on TK-10 renal, 33.1% [100 µM] (inactive) and 24.9% [100 µM] (inactive).

In the case of `CC1OC23CCCCC2C(C#N)(C#N)C1(C#N)C(=N)O3` (stereo not given), the figures for the growth with UACC-62 melanoma and with TK-10 renal were -14.6% [100 µM] (active) and 36.7% [100 µM] (inactive), respectively.

Consider `COc1cc(C)c2c(c1C=O)Oc1c(c(C)c(O)c3c1C(O)OC3=O)OC2=O` (stereo not given), for which the growth in the test with UACC-62 melanoma was -82.4% [100 µM] (active) and 98.2% [100 µM] (inactive); in the test on TK-10 renal, -0.673% [100 µM] (active) and 99.4% [100 µM] (inactive).

As for `CC1=C2NCN(C)N=C2C(C#N)(C#N)C1(C#N)C#N`, the growth in the test with UACC-62 melanoma is -78.8% [100 µM] (active) and -94.8% [100 µM] (active); with TK-10 renal it was -7.38% [100 µM] (active) and -90.4% [100 µM] (active).

For `Cc1ccc(OCC2OC(n3cnc4nc(N)nc(Cl)c43)CC2Oc2ccc(C)cc2)cc1` (stereo not given), the growth is 50.4% [100 µM] (inactive) and -64% [100 µM] (active) in the test with UACC-62 melanoma; 104% [100 µM] (inactive) and -84.6% [100 µM] (active) in the test with TK-10 renal.

Regarding `O=C1c2ccccc2-c2c1c1ccccc1c(=O)n2-c1cccnc1`, the growth was 35.8% [100 µM] (inactive) and 0.376% [100 µM] (active) in the test with UACC-62 melanoma; 59.8% [100 µM] (inactive) and -34% [100 µM] (active) in the test on TK-10 renal.

For the compound `Cc1ccc(C)c(NC(=O)/C(=N\N)C(c2cnc3ccc([N+](=O)[O-])cc3n2)[N+](=O)[O-])c1` (stereo not given), the growth with UACC-62 melanoma was 46.3% [100 µM] (inactive) and 15.7% [100 µM] (inactive); in the test on TK-10 renal, 146% [100 µM] (inactive) and 18.1% [100 µM] (inactive).

Regarding `COc1ccc(OC)c(N(CN2C(=O)CCC2C(=O)O)C(C)=O)c1` (stereo not given), the growth in the test on UACC-62 melanoma was 80.4% [100 µM] (inactive) and 103% [100 µM] (inactive); in the test on TK-10 renal, 78.2% [100 µM] (inactive) and 103% [100 µM] (inactive).

In the case of `O=C1NC(N/N=C\c2ccccc2)=N/C1=C/c1ccc(Cl)cc1`, the growth was -9.96% [100 µM] (active) and 107% [100 µM] (inactive) in the test on UACC-62 melanoma; -70.8% [100 µM] (active) and 57.9% [100 µM] (inactive) in the test on TK-10 renal.

On to `Fc1ccc(Nc2nc(Cl)c3[nH]cnc3n2)cc1Cl`, for which the growth in the test on UACC-62 melanoma is 68% [100 µM] (inactive) and 34.7% [100 µM] (inactive); in the test on TK-10 renal it was 48.7% [100 µM] (inactive) and -27.6% [100 µM] (active).

`O=C(CCc1ccc(O)c(O)c1)c1ccc(O)c(O)c1O`: the growth in the test on UACC-62 melanoma is -41% [100 µM] (active) and -97.2% [100 µM] (active); in the test with TK-10 renal it was 74.7% [100 µM] (inactive) and -88% [100 µM] (active).

For `COc1cc2c3cc1Oc1c(OC)c(OC)cc4c1C(Cc1ccc(O)c(c1)-c1cc(ccc1OC)CC3N(C)CC2)N(C)CC4` (stereo not given), the growth with UACC-62 melanoma was -88% [100 µM] (active) and -95.6% [100 µM] (active); with TK-10 renal, -41.8% [100 µM] (active) and -97% [100 µM] (active).

For the compound `COc1ccccc1-c1n[nH]c(-c2ccccc2O)n1`, the growth with UACC-62 melanoma was 62.2% [100 µM] (inactive) and 50.3% [100 µM] (inactive); in the test on TK-10 renal it was 84.4% [100 µM] (inactive) and 32.7% [100 µM] (inactive).

Take `COc1cc2c(cc1C1COc3cc4occc4cc3C1=O)OCO2` (stereo not given): the growth with UACC-62 melanoma is 62.1% [100 µM] (inactive) and 73.4% [100 µM] (inactive); in the test with TK-10 renal, 88.2% [100 µM] (inactive) and 80.4% [100 µM] (inactive).

Take `CC1CC(C(=O)OC2OC(COC3OC(CO)C(OC4OC(C)C(O)C(O)C4O)C(O)C3O)C(O)C(O)C2O)C2CCC3(C)C(=CCC4(C)C3CCC3C(C)(CO)C(O)C(O)CC34C)C2C1C` (stereo not given): the growth in the test on UACC-62 melanoma was -93.3% [100 µM] (active) and -100% [100 µM] (active); in the test with TK-10 renal, -65.8% [100 µM] (active) and -100% [100 µM] (active).

For the compound `NNc1[nH]c(=S)[nH]c1C(N)=O`, the growth in the test on UACC-62 melanoma is 98.3% [100 µM] (inactive) and 90.9% [100 µM] (inactive); with TK-10 renal, 121% [100 µM] (inactive) and 111% [100 µM] (inactive).

In the case of `CCCCCCSC[C@H](OC(C)=O)[C@@H](OC(C)=O)[C@@H](OC(C)=O)[C@@H](COC(C)=O)OC(C)=O`, the growth with UACC-62 melanoma was 51.3% [100 µM] (inactive) and 71.8% [100 µM] (inactive); in the test with TK-10 renal, 95.1% [100 µM] (inactive) and 101% [100 µM] (inactive).

Take `Cc1cc2nn(C3CCCO3)nc2cc1C` (stereo not given): the growth in the test with UACC-62 melanoma was 70.8% [100 µM] (inactive) and 101% [100 µM] (inactive); in the test on TK-10 renal it was 81.3% [100 µM] (inactive) and 101% [100 µM] (inactive).

`O=C1CC(c2ccccc2)NCCCCN2CC(CN1)C(C(O)c1ccccc1)C2=O` (stereo not given): the growth with UACC-62 melanoma was 72.5% [100 µM] (inactive) and 81.1% [100 µM] (inactive); in the test on TK-10 renal it was 97.8% [100 µM] (inactive) and 88.7% [100 µM] (inactive).

For the compound `COC(=O)C(Cc1nc2ccccc2[nH]c1=O)C(=O)C(=O)Nc1cc(C(F)(F)F)ccc1Cl` (stereo not given), the growth in the test on UACC-62 melanoma was -87.8% [100 µM] (active) and -39.4% [100 µM] (active); with TK-10 renal, -90.1% [100 µM] (active) and 0.262% [100 µM] (active).

With `CC(=O)c1ccc(NC(=O)/C(CC(=O)/C=C/c2ccccc2)=N/NC(N)=S)cc1`, the growth in the test on UACC-62 melanoma is 91.1% [100 µM] (inactive) and 43.7% [100 µM] (inactive); in the test with TK-10 renal it was 125% [100 µM] (inactive) and 43.7% [100 µM] (inactive).

Turning to `CC(C)CCCC(C)[C@H]1CC[C@H]2[C@@H]3CC[C@H]4C[C@@H](CCC=C(c5cc(Cl)c(O)c(C(=O)O)c5)c5cc(Cl)c(O)c(C(=O)O)c5)CC[C@]4(C)[C@H]3CC[C@]12C` (stereo not given in full) (tested in a mixture with another compound), the growth in the test with UACC-62 melanoma was 72.7% [50 µM] (inactive) and 21% [50 µM] (inactive); with TK-10 renal, 179% [50 µM] (inactive) and 2.06% [50 µM] (active).

Take `COc1cc2c(cc1-c1coc3cc(O)ccc3c1=O)OCO2`: the growth in the test on UACC-62 melanoma is 58.8% [100 µM] (inactive) and 55% [100 µM] (inactive); in the test with TK-10 renal, 81.2% [100 µM] (inactive) and 3.05% [100 µM] (active).

For `C=C(C)C1CC2(C)C(C)CC(OC(=O)/C(C)=C\C)CC2C(OC(=O)/C(C)=C\C)C1O` (stereo not given), the growth with UACC-62 melanoma is 5.5% [100 µM] (active); with TK-10 renal it was 34.6% [100 µM] (inactive) and 71% [100 µM] (inactive).

`COc1c2c(c3c(c1OC)c(=O)c1ccccc1n3C)OCO2`: the results for the growth in the test on UACC-62 melanoma and in the test with TK-10 renal were 58.8% [100 µM] (inactive) and 74.8% [100 µM] (inactive), respectively.

`CC1CC(=O)N(N(C)C)C(C#N)(C#N)C1(C#N)C#N` (stereo not given): the growth in the test with UACC-62 melanoma is -96.5% [100 µM] (active) and -97.6% [100 µM] (active); in the test with TK-10 renal, -97.2% [100 µM] (active) and -90.4% [100 µM] (active).

For `CCCCCCCCOC(=O)C12Oc3ccc(-c4ccc5c(c4O)C(O)=C4C(=O)CC(C)C(O)C4(C(=O)OCCCCCCCC)O5)c(O)c3C(O)=C1C(=O)CC(C)C2O` (stereo not given), the growth is -66.7% [100 µM] (active) and -97.2% [100 µM] (active) with UACC-62 melanoma; -21.8% [100 µM] (active) and -100% [100 µM] (active) in the test with TK-10 renal.

Consider `CC(=N/N=C/c1ccccn1)/C(C)=N/N=C(C)/C(C)=N/N=C(C)/C(C)=N/N=C(C)/C(C)=N\N=C\c1ccccn1`, for which the growth in the test on UACC-62 melanoma was 92.9% [100 µM] (inactive) and 85% [100 µM] (inactive); with TK-10 renal it was 99.9% [100 µM] (inactive) and 81.3% [100 µM] (inactive).

In the case of `C/C(O)=C/c1nc2sc(C)c(C)c2c(=O)s1`, the growth with UACC-62 melanoma is 19.1% [100 µM] (inactive) and 37.1% [100 µM] (inactive); in the test with TK-10 renal, 50.2% [100 µM] (inactive) and 46.7% [100 µM] (inactive).

In the case of `CC(=O)C1=C(C)N2C(=NC3=C(CCc4ccccc43)C2c2cccc(Br)c2)S1` (stereo not given), the growth in the test on UACC-62 melanoma was 52.3% [100 µM] (inactive) and 8.59% [100 µM] (active); in the test on TK-10 renal it was 112% [100 µM] (inactive) and 48.5% [100 µM] (inactive).
